Experimental data published in PubChem BioAssay (NCATS).
“And” between values parts separate entries of the source, which are not always exact repeats. Equal entries are not always repeated. Records with an inconclusive call do not appear. A call without a number means that no potency is given here. The source made the active and inactive calls. Calls come from the whole dose curve; as a rule, active = well fitted cell-killing curve with a large enough effect; inconclusive = small, poorly fitted or top-dose-only effect, or effect the other way; inactive = no such curve, though single readings can be large or run the other way.

Assay: Viability qHTS for spleen associated tyrosine kinase inhibitor (SYKi) naive MV4-11 cells (AID 1963823); note: nearly all actives have a fitted effect of over 40% in size
Details: MV4-11 AML viability, CellTiter-Glo luminescence, 72 h; series mostly up to 45 µM
Description: Department of Medicine, Hematology/Oncology
University Hospital Frankfurt, Germany.
Trials have shown promising clinical activity of the selective SYK inhibitor entospletinib in patients with high expressing HOXA9/MEIS1 acute leukemias. As the development of resistance mechanisms is a common problem in the use of targeted drugs, we performed a chemical library screen to identify drug sensitivities in SYK inhibitor resistant AML cells. […] Glucocorticoids are potent immunosuppressants which work in part by inhibiting the transcription of cytokine genes.
Described herein is a viability screen to look for activity in the SYK inhibitor naive cell line against four NCATS compound libraries (MIPE 5.0, NPC, NPACT, and Kinase) totaling 11372 compounds. Active hits were reacquired for confirmation and further secondary assay testing.
SEQUENCE No. (e.g., 1, 2, 3, etc.); […] (e.g., Cells, Incubation, Reagent, etc.); VALUE; DESCRIPTION.
1; Media; 2uL; white, solid-bottom Corning assay plate.
2; Compounds; 23nL; Echo acoustic dispenser.
3; Cell; 5uL; 500 cells per well.
4: Incubation; 72hr; 37 C, 5% CO2, 95% humidity.
5; Reagent; 3uL; CellTiter-Glo reagent (Promega).
6; Incubation; 10min; room temperature.
7; Detection; Luminescence; ViewLux plate reader (PerkinElmer).
NOTES (numbers refer to Sequence numbers above
1. Quantitative high-throughput screening (qHTS) of small molecule compounds was conducted on naive SYKi MV4-11 cell line.
2. Twenty-three nanoliter of small molecule compounds were added to each assay plates using the Echo acoustic dispenser (Beckman Coulter).
3. Cells were seeded into the assay plates at a final density of 500 cells in 5uL of media per well using the Multi-drop Combi dispenser.
4. Plates were covered with stainless steel gasketed lids and incubated for 72 hours at standard cell culture conditions.
5. Viability was assessed by adding 3uL of CellTiter-Glo detection reagent (Promega).
6. Plates were covered with gasket lids and incubated for 10 minutes at room temperature.
7. Luminescence was measured on a ViewLux plate reader (PerkinElmer).
Potency is the fitted concentration of half-maximal effect.

Row | SMILES | Potency | viability (% of control)
1 | C[C@H](CCC(=O)O)[C@H]1CC[C@H]2[C@@H]3C[C@H](O)[C@@H]4C[C@H](O)CC[C@]4(C)[C@H]3CC[C@]12C | inactive | –
2 | CCn1nnc2c(N3CCOCC3)nc(-c3ccc(NC(=O)Nc4ccc(C(=O)N5CCN(C)CC5)cc4)cc3)nc21 | 20.6 nM (active) and 46.8 nM (active) | –
3 | CC(C)CNC(=O)/C=C/CCCCc1ccc2c(c1)OCO2 | inactive | –
4 | O=C(c1c(F)ccc(NS(=O)(=O)N2CC[C@@H](F)C2)c1F)c1c[nH]c2ncc(-c3cnc(C4CC4)nc3)cc12 | 6.51 µM (active) | –
5 | C[C@@H]1C(=O)O[C@H](C)[C@H]1CC(=O)[C@](C)(O)[C@H]1CC[C@@]2(O)C3=CC(=O)[C@@H]4C[C@@H](O)[C@@H](O)C[C@]4(C)C3CC[C@]12C (stereo not given in full) | inactive | –
6 | CCN(CC)CC(=O)OCC(=O)[C@@]1(O)CC[C@H]2[C@@H]3CCC4=CC(=O)CC[C@]4(C)[C@H]3[C@@H](O)C[C@@]21C | inactive | –
7 | Oc1cccc(-c2c3nc(c(-c4cccc(O)c4)c4ccc([nH]4)c(-c4cccc(O)c4)c4nc(c(-c5cccc(O)c5)c5ccc2[nH]5)CC4)C=C3)c1 | 16.8 µM (active) | –
8 | COc1cc2nc(N3CCCN(C)CC3)nc(NC3CCN(Cc4ccccc4)CC3)c2cc1OC | 2.35 µM (active) | –
9 | Nc1nc(-c2nn(Cc3ccccc3F)c3ncccc23)nc(N)c1N1CCOCC1 | inactive | –
10 | Cc1ncc(CO)c(C=O)c1O | inactive | –
11 | CC12CCC3c4ccc(O)cc4CCC3C1CCC2OC1OC(C(=O)O)C(O)C(O)C1O (stereo not given) | inactive | –
12 | CN(CC(=O)N(Cc1ccc(C2CCCCC2)cc1)c1ccc(C(=O)O)c(O)c1)S(=O)(=O)c1c(F)c(F)c(F)c(F)c1F | 4.17 µM (active) | –
13 | C/C=C/C=C/C(O)=C1\C(O)=C(C)C(=O)[C@@]2(C)OC(=O)[C@@](C)(NC(=O)/C=C/C(=O)O)[C@@H]12 | inactive | –
14 | CC(=O)OC1C(O)CC(O[C@@H]2O[C@H](CO)[C@@H](O)[C@H](O)[C@H]2O)C2CCC3C(=O)OC(c4ccoc4)CC3(C)C21 (stereo not given in full) | inactive | –
15 | CC(c1c[nH]c2ccccc12)C(O)C(=O)O (stereo not given) | inactive | –
16 | O=C(O)CCCc1c[nH]c2ccccc12 | inactive | –
17 | CC(=O)/C=C/C1(O)C(C)(C)CC(O)CC1(C)O (stereo not given) | inactive | –
18 | COC1=CC(=O)CC(C)C12Oc1cc(OC)cc(O)c1C2=O (stereo not given) | inactive | –
19 | CC1=C2[C@@H]([C@H](C)CC[C@H]2/C=C(\C)C(=O)O)[C@H](O)C1 | inactive | –
20 | C[N+](C)(C)CCOC(=O)CCC(=O)OCC[N+](C)(C)C | inactive | –

Row | SMILES | Potency | viability (% of control)
21 | CS(=O)(=O)CCNCc1ccc(-c2ccc3ncnc(Nc4ccc(OCc5cccc(F)c5)c(Cl)c4)c3c2)o1 | 20.6 µM (active) and 14.8 µM (active) | –
22 | CCC(C)CNCC(=O)N1CCC2SC=CC2C1COc1cccc(C)c1 (stereo not given) | 11.6 µM (active) | –
23 | CCCCCCCCCCOc1cc2c(=O)c(C(=O)OCC)c[nH]c2cc1OCC | – | 102% [at 4.97 µM] (inactive)
24 | Cc1cccc(C)c1NC(=O)c1ccc(N)cc1 | inactive | –
25 | C#Cc1cccc(Nc2ncnc3cc(OCCOC)c(OCCO)cc23)c1 | 1.48 µM (active) | –
26 | Cc1c(NC(=O)OC[C@@H]2COCCN2)cn2ncnc(Nc3ccc4c(cnn4Cc4cccc(F)c4)c3)c12 | 10.3 µM (active) and 13.2 µM (active) | –
27 | CN(C)c1cccc(-c2c3c(=O)n(-c4ccccc4Cl)[nH]c3cc(=O)n2C)c1 | inactive | –
28 | C=C(C(=O)O)C1CCC(C)C2CCC(=O)OC2(C)C1 (stereo not given) | inactive | –
29 | CC1(C)CCCC2(C)c3c4c(c(=O)oc(=O)c3=CCC12)=CCC1C(C)(C)CCCC41C (stereo not given) | inactive | –
30 | Cc1ccccc1N1CCN(S(=O)(=O)C[C@]23CC[C@H](C[C@@H]2NC(=O)[C@@H](N)CCS(C)(=O)=O)C3(C)C)CC1 | inactive | –
31 | O=C(NCCCNc1nc(Nc2cccc(NC(=O)N3CCCC3)c2)ncc1I)c1cccs1 | 0.0517 µM (active) | –
32 | O=C(O)/C=C/c1ccc(-c2ccc(O)c(C34CC5CC(CC(C5)C3)C4)c2)cc1 | 0.184 µM (active) | –
33 | C=C1CCC(OC(C)=O)C2(C)CC3(O)OC(=O)C(C)=C3CC12 (stereo not given) | inactive | –
34 | C=C1CCC2C(C)(C(=O)O)CC(O)CC2(C)C1CC/C(C)=C/C(=O)O (stereo not given) | inactive | –
35 | CN(CC1COCCO1)S(=O)(=O)Nc1ccc2ccc3ncc(-c4cnn(C)c4)cc3c(=O)c2c1 (stereo not given) | 0.164 µM (active) | –
36 | CC[C@H](C)[C@H](NC(=O)[C@H](Cc1ccc(O)cc1)NC(=O)[C@@H](N)C(C)C)C(=O)N[C@@H](Cc1cnc[nH]1)C(=O)N1CCC[C@H]1C(=O)N[C@@H](Cc1ccccc1)C(=O)O | – | 98.9% [at 4.97 µM] (inactive)
37 | CC(C)NCC(O)COc1ccc(COCCOC(C)C)cc1 (stereo not given) | inactive | –
38 | COc1c2c(c(C)c3c1C(=O)OC3)O[C@@]1(C)C[C@@H](O)[C@]34O[C@](OC)(CC[C@]3(C)[C@H]1C2)OC4(C)C | inactive | –
39 | Cc1ccc(S(=O)(=O)Nc2cc(-c3ccc(C#N)s3)ccc2C)cc1 | 0.0295 µM (active) | –
40 | Cc1ccc(NS(=O)(=O)c2cccc(C#N)c2)c2[nH]cc(C#N)c12 | 0.166 µM (active) | –
